Measurements: PubChem BioAssay (Tox21)
Where “and” joins values, the source holds several entries; their conditions need not be identical. Identical values can stand only once. Inconclusive results are not listed. Where a structure was tested more than once in an assay, its records may differ in their call. Calls of active or inactive are those of the source. Unless noted, calls come from the whole dose curve; as a rule, active = well fitted curve in the direction sought with a large enough effect in the repeat runs; inconclusive = weak or mixed curves; inactive = no such curve, though single readings can be large; an effect the other way counts as inactive or inconclusive.

What was measured:
[1] = qHTS RealTime-Glo MT Cell Viability Assay in HEK293 cells - 0 hour (AID 1224880); note: top concentration of the series differs between compounds; nearly all actives have a fitted effect of over 45% in size
Procedure, shortened: (§1)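 Viable HEK293 cells reduce a cell-permeant prosubstrate; the product diffuses out and is consumed by NanoLuc in the medium to give light. Compounds went in after a 5 h incubation and plates were read over the treatment course.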

[2] = A CellTox Green Cytotoxicity Assay to monitor cytotoxicity in HEK293 cells - 32 hour (AID 1224881); note: nearly all actives have a fitted effect of over 40% in size; note: potency is the fitted concentration of half-maximal effect
Procedure, shortened: (§2)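 Fluorescence intensity, read at 0, 8, 16, 24, 32 and 40 h of compound treatment, reflected dye binding to DNA of dead HEK293 cells; compounds (23 nL, DMSO) were added 5 h after plating cells with reagent.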

[3] = A CellTox Green Cytotoxicity Assay to monitor cytotoxicity in HepG2 cells - 0 hour (AID 1224882); note: nearly all actives have a fitted effect of over 35% in size; note: potency is the fitted concentration of half-maximal effect
Procedure, shortened: (§3)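 Using 1536-well format, dye-containing HepG2 suspension was seeded, allowed 5 h at 37 C/5% CO2, dosed by pintool with compounds, positive and negative controls, and imaged for fluorescence across 40 h.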

[4] = A CellTox Green Cytotoxicity Assay to monitor cytotoxicity in HepG2 cells - 32 hour (AID 1224883); note: nearly all actives have a fitted effect of over 50% in size; note: potency is the fitted concentration of half-maximal effect
Procedure, shortened: as §3

[5] = A CellTox Green Cytotoxicity Assay to monitor cytotoxicity in HEK293 cells - 8 hour (AID 1224884); note: nearly all actives have a fitted effect of over 35% in size; note: potency is the fitted concentration of half-maximal effect
Procedure, shortened: as §2

[6] = qHTS RealTime-Glo MT Cell Viability Assay in HepG2 cells - 16 hour (AID 1224885); note: nearly all actives have a fitted effect of over 50% in size
Procedure, shortened: (§4)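 HepG2 suspension premixed with RealTime-Glo reagents is plated at 600 cells per well and left 5 h at 37 C/5% CO2. Compounds in DMSO then go in, and bioluminescence reflecting viable cell number is recorded over 40 h.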

[7] = qHTS RealTime-Glo MT Cell Viability Assay in HEK293 cells - 24 hour (AID 1224886); note: top concentration of the series differs between compounds; nearly all actives have a fitted effect of over 50% in size
Procedure, shortened: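 Reads taken at 0, 8, 16, 24, 32 and 40 h from the same wells. HEK293 cells (600/well) carried RealTime-Glo reagents from seeding, with compound added after a 5 h settle at 37 C.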

[8] = qHTS RealTime-Glo MT Cell Viability Assay in HEK293 cells - 8 hour (AID 1224887); note: top concentration of the series differs between compounds; nearly all actives have a fitted effect of over 50% in size
Procedure, shortened: as §1

[9] = A CellTox Green Cytotoxicity Assay to monitor cytotoxicity in HEK293 cells - 16 hour (AID 1224888); note: nearly all actives have a fitted effect of over 35% in size
Procedure, shortened: as §2

[10] = qHTS RealTime-Glo MT Cell Viability Assay in HepG2 cells - 0 hour (AID 1224889); note: nearly all actives have a fitted effect of over 50% in size
Procedure, shortened: as §4

[11] = A CellTox Green Cytotoxicity Assay to monitor cytotoxicity in HepG2 cells - 8 hour (AID 1224890); note: nearly all actives have a fitted effect of over 45% in size; note: potency is the fitted concentration of half-maximal effect
Procedure, shortened: as §3

[12] = qHTS assay to identify small molecule antagonists of the estrogen receptor alpha (ER-alpha) signaling pathway using the BG1 cell line in the presence of 0.1 nM 17-beta-estradiol - cell viability counter screen (AID 1259241); note: nearly all actives have a fitted effect of over 40% in size; note: potency is the fitted concentration of half-maximal effect
Procedure, shortened: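 VM7Luc4E2 cells (endogenous full-length ER-alpha, 4xERE-luciferase), cultured 5 days in charcoal-stripped serum, exposed to compounds with 0.1 nM 17beta-estradiol (final) for 22 hr at 37C. Viability read in same wells as live-cell protease fluorescence after 30 min.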

[13] = qHTS assay to identify small molecule antagonists of the androgen receptor (AR) signaling pathway using the MDA cell line in the presence of 0.5 nM R1881 - cell viability counter screen (AID 1259242); note: nearly all actives have a fitted effect of over 45% in size
Procedure, shortened: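 Viability of MDA-kb2 cells was multiplexed with the luciferase AR readout; after 16 hr with compounds and R1881 at 0.5 nM final, CellTiter-Fluor fluorescence was recorded.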

[14] = molecular target: Estrogen receptor (Homo sapiens) (UniProt P03372); assay: qHTS assay to identify small molecule antagonists of the estrogen receptor alpha (ER-alpha) signaling pathway using the BG1 cell line in the presence of 0.1 nM 17-beta-estradiol (AID 1259244); note: nearly all actives have a fitted effect of over 50% in size; note: potency is the fitted concentration of half-maximal effect
Procedure, shortened: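 Estradiol at 0.1 nM (final) stimulates the endogenous ER-alpha of VM7Luc4E2 cells carrying an ERE-driven luciferase; compounds are co-incubated 22 h at 37C and luciferase output quantified by luminescence.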

[15] = qHTS assay to identify small molecule HDAC inhibitors (AID 1259364); note: potency is the fitted concentration of half-maximal effect;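 note: wild-type HCT-116 cells with endogenous class I/II HDAC activity; nearly all actives have a fitted effect of over 45% in size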
Procedure, shortened: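 Read-out: luminescence of HDAC-Glo I/II reagent, 30 min RT, reflecting class I/II deacetylase activity in whole HCT-116 cells pre-exposed 2 h to DMSO-dissolved compounds.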

[16] = qHTS assay to identify small molecule HDAC inhibitors - cell viability counter screen (AID 1259365)
Procedure, shortened: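 Wild-type HCT-116 cells, 1,500/well, cultured overnight, then compound-treated 2 h at 37 C. Viability measured as ATP luminescence with CellTiter-Glo after 30 min at room temperature.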

[17] = qHTS assay to identify small molecule antagonists of the sonic hedgehog signaling (Shh) pathway - cell viability counter screen (AID 1259367); note: nearly all actives have a fitted effect of over 55% in size; note: potency is the fitted concentration of half-maximal effect
Procedure, shortened: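 NIH/3T3-derived Gli1-Luc reporter cells, 2,000/well, plated 4 hr before compound addition, then stimulated with conditioned medium for 24 hr at 37C. Viability measured in the same wells by CellTiter-Fluor fluorescence, reagent added at 23 hr for 1 hr.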

[18] = qHTS assay to identify small molecule agonists of the sonic hedgehog signaling (Shh) pathway - cell viability counter screen (AID 1259366); note: nearly all actives have a fitted effect of over 50% in size
Procedure, shortened: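 NIH/3T3-derived Gli1-Luc reporter cells, 2,000 per well, received compound after 4 h and were treated about 23 h at 37C. Viability measured in the same wells by CellTiter-Fluor fluorescence after 1 h.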

[19] = molecular target: Androgen receptor (Homo sapiens) (UniProt P10275); assay: qHTS assay to identify small molecule antagonists of the androgen receptor (AR) signaling pathway using the MDA cell line in the presence of 0.5 nM R1881 (AID 1259243); note: nearly all actives have a fitted effect of over 50% in size
Procedure, shortened: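 Reporter cells cultured without CO2 receive test chemicals, then 0.5 nM R1881 final; after 16 hr at 37C, ONE-Glo is added and light output recorded.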

[20] = qHTS assay to identify small molecule phospholipidosis (PLD) inducers (AID 1259344; active = well fitted curve in the direction sought with a large enough effect; an effect the other way counts as inactive or inconclusive)
Procedure, shortened: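 HepG2 cells, 900/well, treated with compound plus LipidTOX Red for 24 h at 37 C; amiodarone positive and DMSO negative controls. Fixed with paraformaldehyde/Hoechst, then high-content imaging scored LipidTOX pit count and integrated intensity per well and per cell.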

Measured: Potency

Chain of Androgen receptor (Homo sapiens) (P10275 whole entry, looked up): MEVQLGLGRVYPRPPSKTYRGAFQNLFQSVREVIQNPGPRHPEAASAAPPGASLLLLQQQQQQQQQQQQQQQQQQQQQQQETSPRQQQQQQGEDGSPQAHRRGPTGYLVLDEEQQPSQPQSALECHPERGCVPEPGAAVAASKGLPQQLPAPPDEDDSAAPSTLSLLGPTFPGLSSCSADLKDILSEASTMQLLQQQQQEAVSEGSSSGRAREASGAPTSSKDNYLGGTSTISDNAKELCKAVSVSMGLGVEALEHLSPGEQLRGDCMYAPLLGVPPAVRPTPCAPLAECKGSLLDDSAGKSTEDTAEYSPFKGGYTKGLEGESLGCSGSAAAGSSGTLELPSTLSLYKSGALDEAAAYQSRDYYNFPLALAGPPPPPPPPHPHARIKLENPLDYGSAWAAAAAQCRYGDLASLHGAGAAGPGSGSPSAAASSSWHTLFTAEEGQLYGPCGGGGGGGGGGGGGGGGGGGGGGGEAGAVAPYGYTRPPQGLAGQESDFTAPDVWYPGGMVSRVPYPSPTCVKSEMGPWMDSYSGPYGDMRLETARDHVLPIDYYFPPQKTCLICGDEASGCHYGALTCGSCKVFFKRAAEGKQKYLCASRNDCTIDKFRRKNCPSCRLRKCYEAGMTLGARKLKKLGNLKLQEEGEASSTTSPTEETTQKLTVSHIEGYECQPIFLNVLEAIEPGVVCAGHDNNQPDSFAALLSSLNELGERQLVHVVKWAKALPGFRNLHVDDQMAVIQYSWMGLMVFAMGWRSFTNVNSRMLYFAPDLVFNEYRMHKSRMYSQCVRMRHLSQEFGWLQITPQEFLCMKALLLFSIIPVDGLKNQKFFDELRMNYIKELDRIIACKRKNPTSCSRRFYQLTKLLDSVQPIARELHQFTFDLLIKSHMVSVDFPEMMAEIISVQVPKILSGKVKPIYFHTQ
Chain of Estrogen receptor (Homo sapiens) (P03372 whole entry, looked up): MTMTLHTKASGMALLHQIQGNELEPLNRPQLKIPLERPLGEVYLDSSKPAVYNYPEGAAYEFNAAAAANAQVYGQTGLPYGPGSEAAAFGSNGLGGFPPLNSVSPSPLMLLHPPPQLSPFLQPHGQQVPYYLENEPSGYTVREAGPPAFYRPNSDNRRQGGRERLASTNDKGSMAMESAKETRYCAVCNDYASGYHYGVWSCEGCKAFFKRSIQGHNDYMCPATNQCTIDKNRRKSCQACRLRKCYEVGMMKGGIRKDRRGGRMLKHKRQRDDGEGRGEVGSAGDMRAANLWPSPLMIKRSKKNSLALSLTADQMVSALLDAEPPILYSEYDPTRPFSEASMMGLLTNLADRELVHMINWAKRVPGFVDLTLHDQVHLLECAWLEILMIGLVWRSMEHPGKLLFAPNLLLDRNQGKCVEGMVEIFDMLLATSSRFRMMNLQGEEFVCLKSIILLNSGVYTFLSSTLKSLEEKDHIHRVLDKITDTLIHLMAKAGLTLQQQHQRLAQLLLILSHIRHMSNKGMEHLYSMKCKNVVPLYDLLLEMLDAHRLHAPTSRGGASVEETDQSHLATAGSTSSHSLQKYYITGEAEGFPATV

CC(C)(C)C(=O)C1C(=O)c2ccccc2C1=O
active: [12] 54.5 µM | [14] 61.1 µM | [17] 60.5 µM
54.4 µM (active) and inactive: [4]
not listed: [18] | [19] | [20]
inactive: all other assays above

COCC(=O)O
not listed: [10] | [19] | [20]
inactive: all other assays above

OCC1CCCO1 (stereo not given)
not listed: [10] | [13] | [17] | [20]
inactive: all other assays above

C=C(C)C(=O)OCC(CC)(COC(=O)C(=C)C)COC(=O)C(=C)C
inactive and 24.1 µM (active): [5]
inactive and 42.9 µM (active): [2] | [3] | [4] | [11]
not listed: [9] | [10] | [14] | [17] | [19] | [20]
inactive: all other assays above

NCCNCCNCCNCCN
not listed: [10] | [13] | [14] | [18]
inactive: all other assays above

Cc1cc(Cc2ccc(N)c(C)c2)ccc1N
not listed: [4] | [14] | [19] | [20]
inactive: all other assays above

CCc1ccccc1O
19.2 µM (active) and inactive: [14]
not listed: [10] | [18] | [19] | [20]
inactive: all other assays above

C[C@@H]1O[C@@H](OC[C@H]2O[C@@H](Oc3c(-c4ccc(O)c(O)c4)oc4cc(O)cc(O)c4c3=O)[C@H](O)[C@@H](O)[C@@H]2O)[C@H](O)[C@H](O)[C@H]1O
not listed: [14] | [18]
inactive: all other assays above

NCCc1ccc(O)c(O)c1
active: [12] 34.5 µM | [14] 2.44 µM
30.7 µM (active) and inactive: [17]
not listed: [4] | [13] | [18] | [19]
inactive: all other assays above

O=c1c(-c2ccc(O)cc2)coc2cc(O)ccc12
active: [15] 5.39 µM and 6.11 µM
not listed: [7] | [20]
inactive: all other assays above

CCCCCCCCC
not listed: [17] | [19] | [20]
inactive: all other assays above

C=C(C#N)C(=O)OCC
not listed: [13] | [14] | [18] | [19] | [20]
inactive: all other assays above

CCCCCCCCCCCCOCC1CO1 (stereo not given)
not listed: [18] | [19] | [20]
inactive: all other assays above

CCCCC/C=C\C/C=C\CCCCCCCC(=O)OC
not listed: [10] | [13] | [18] | [19] | [20]
inactive: all other assays above

O=C(c1ccc(O)cc1)c1ccc(O)cc1O
inactive and 54.9 µM (active): [11]
not listed: [15] | [19] | [20]
inactive: all other assays above
